Reference: paper PMC7862700, “An all-to-all approach to the identification of sequence-specific readers for epigenetic DNA modifications on cytosine”

Assays:
Assay in all cases: DAPPL (digital affinity profiling via proximity ligation, sequencing); 10 mM Tris-HCl pH 7.5, 50 mM NaCl, 1 mM DTT, 4% glycerol, room temperature, 30 min; GST-TFs on glutathione beads, 16-mer random dsDNA library, 0.1% formaldehyde crosslink after washing; high values mean tight binding
[1] = biological target: T1, FEV (Homo sapiens, UniProt Q99581 1-238); details: protein: recombinant; tags: N-terminal GST; dsDNA, one strand shown
T1 sequence: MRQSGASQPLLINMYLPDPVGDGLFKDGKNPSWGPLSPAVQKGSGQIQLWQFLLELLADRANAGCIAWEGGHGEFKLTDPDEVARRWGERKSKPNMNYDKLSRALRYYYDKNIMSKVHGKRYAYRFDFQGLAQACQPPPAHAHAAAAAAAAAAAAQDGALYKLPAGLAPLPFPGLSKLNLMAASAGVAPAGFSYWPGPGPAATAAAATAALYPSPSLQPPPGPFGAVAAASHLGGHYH
Summary of the method: (§1)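 Yeast served to express human transcription factors as GST fusions, which were then captured on glutathione beads and labelled with DNA barcodes. Pooled with a tag-only sample, they were incubated with 200 nmole of a 16-mer random double-stranded DNA library for 30 min at room temperature in Tris/NaCl/DTT/glycerol buffer, washed, crosslinked with 0.1% formaldehyde, ligated by proximity, amplified by PCR and sequenced. Dividing each hexamer's read frequency for a factor by its frequency for the tag-only sample gives the binding signal.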

[2] = biological target: ETV5 (Homo sapiens, UniProt P41161 1-510); details: protein: recombinant; tags: N-terminal GST; dsDNA, one strand shown
Summary of the method: as §1

[3] = biological target: HSF1 (Homo sapiens, UniProt Q00613 1-529); details: protein: recombinant; tags: N-terminal GST; chain copies: 3; dsDNA, one strand shown
Summary of the method: as §1

[4] = biological target: T2, SPIC (Homo sapiens, UniProt Q8N5J4 1-248); details: protein: recombinant; tags: N-terminal GST; dsDNA, one strand shown
T2 sequence: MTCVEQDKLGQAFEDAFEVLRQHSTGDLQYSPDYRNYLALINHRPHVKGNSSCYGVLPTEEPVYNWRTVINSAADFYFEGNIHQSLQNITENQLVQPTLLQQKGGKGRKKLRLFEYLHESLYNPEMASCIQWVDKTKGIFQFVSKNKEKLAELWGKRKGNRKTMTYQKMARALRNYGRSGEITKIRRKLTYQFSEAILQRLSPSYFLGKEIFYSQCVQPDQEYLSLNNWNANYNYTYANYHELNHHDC
Summary of the method: as §1

[5] = biological target: ELF4 (Homo sapiens, UniProt Q99607 1-663); details: protein: recombinant; tags: N-terminal GST; dsDNA, one strand shown
Summary of the method: as §1

[6] = biological target: T3, ELK4 (Homo sapiens, UniProt P28324-2 1-405); details: protein: recombinant; tags: N-terminal GST; dsDNA, one strand shown
T3 sequence: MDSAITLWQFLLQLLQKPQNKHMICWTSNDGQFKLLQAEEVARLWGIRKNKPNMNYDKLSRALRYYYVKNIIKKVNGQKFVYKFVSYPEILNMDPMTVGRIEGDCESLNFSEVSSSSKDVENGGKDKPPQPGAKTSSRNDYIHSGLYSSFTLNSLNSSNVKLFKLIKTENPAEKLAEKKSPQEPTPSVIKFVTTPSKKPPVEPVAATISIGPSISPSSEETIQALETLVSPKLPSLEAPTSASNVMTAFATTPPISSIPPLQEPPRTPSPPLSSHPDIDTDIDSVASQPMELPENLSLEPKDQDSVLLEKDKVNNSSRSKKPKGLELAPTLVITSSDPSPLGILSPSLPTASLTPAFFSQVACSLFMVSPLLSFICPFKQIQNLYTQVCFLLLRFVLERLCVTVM
Summary of the method: as §1

[7] = biological target: T4, ETV2 (Homo sapiens, UniProt O00321 1-342); details: protein: recombinant; tags: N-terminal GST; dsDNA, one strand shown
T4 sequence: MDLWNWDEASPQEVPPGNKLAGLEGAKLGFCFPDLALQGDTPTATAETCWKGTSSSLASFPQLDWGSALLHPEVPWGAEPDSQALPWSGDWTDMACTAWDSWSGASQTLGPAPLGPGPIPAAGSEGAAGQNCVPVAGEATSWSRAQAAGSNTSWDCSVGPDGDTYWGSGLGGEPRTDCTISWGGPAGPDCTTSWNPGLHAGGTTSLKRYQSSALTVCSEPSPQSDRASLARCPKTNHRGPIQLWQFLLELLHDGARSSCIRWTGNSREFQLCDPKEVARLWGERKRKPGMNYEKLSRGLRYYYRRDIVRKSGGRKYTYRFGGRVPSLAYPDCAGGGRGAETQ
Summary of the method: as §1

[8] = biological target: T5, ELF3 (Homo sapiens, UniProt P78545 1-371); details: protein: recombinant; tags: N-terminal GST; dsDNA, one strand shown
T5 sequence: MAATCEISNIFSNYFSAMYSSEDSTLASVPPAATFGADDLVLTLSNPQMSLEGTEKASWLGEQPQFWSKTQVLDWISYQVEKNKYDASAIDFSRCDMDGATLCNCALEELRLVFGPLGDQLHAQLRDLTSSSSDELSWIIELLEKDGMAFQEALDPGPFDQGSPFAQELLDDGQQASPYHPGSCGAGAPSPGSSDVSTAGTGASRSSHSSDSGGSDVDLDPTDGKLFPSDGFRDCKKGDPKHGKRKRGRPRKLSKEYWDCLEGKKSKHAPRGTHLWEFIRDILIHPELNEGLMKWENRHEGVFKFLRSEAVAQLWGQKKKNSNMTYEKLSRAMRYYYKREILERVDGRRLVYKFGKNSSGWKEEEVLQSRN
Summary of the method: as §1

[9] = biological target: CRX (Homo sapiens, UniProt O43186 1-299); details: protein: recombinant; tags: N-terminal GST; dsDNA, one strand shown
Summary of the method: as §1

[10] = biological target: ETV1 (Homo sapiens, UniProt P50549 1-477); details: protein: recombinant; tags: N-terminal GST; dsDNA, one strand shown
Summary of the method: as §1

ELF4, sequence (Q99607 whole entry): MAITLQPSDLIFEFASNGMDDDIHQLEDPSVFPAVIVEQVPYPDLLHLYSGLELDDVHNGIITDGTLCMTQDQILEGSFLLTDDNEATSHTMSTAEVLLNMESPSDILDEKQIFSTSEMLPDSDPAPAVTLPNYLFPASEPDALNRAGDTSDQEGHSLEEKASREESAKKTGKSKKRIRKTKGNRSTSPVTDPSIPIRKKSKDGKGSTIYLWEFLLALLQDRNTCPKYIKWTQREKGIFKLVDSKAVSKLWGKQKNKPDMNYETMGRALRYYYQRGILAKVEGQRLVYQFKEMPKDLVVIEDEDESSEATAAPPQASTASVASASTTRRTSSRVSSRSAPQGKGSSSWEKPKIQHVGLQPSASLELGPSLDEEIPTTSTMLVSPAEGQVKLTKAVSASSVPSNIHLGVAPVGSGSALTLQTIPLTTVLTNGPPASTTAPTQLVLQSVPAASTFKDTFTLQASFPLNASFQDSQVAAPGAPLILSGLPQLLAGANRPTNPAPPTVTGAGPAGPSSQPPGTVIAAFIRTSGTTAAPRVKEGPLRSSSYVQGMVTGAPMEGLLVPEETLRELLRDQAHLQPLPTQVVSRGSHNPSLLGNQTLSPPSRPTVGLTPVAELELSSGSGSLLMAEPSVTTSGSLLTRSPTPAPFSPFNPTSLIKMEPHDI
ETV5, sequence (P41161 whole entry): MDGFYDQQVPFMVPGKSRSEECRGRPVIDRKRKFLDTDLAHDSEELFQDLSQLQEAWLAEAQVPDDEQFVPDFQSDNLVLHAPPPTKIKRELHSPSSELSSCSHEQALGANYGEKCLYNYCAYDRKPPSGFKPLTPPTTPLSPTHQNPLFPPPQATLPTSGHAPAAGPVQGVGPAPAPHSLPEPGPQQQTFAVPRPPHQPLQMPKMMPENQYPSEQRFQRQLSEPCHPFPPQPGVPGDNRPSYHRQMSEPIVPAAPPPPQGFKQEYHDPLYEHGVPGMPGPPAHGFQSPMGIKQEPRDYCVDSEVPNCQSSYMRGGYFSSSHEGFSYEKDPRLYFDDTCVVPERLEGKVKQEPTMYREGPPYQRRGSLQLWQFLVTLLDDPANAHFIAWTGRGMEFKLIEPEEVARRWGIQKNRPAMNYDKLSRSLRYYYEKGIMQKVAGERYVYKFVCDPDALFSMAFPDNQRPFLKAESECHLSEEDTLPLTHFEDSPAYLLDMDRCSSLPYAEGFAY
CRX, sequence (O43186 whole entry): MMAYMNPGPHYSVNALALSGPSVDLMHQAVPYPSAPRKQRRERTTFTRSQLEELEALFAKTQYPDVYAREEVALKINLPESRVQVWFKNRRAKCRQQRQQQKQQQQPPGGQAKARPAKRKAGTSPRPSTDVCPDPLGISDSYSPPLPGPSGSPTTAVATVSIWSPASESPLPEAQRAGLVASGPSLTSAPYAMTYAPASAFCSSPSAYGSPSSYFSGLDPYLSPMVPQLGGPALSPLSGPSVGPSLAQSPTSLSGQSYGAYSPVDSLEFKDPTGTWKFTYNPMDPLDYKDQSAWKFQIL
ETV1, sequence (P50549 whole entry): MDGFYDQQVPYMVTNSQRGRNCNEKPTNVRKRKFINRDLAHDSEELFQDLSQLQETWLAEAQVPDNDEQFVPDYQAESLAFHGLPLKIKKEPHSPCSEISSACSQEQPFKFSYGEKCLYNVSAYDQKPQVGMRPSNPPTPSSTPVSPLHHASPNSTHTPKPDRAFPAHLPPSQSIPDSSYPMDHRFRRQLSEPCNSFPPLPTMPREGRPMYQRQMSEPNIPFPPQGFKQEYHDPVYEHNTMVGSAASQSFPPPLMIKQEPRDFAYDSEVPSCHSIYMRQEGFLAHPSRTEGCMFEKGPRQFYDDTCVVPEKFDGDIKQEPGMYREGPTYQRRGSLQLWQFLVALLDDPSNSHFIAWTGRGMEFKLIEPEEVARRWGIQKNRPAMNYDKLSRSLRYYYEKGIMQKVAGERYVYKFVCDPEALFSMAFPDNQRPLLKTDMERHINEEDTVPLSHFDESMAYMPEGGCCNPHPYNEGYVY
HSF1, sequence (Q00613 whole entry): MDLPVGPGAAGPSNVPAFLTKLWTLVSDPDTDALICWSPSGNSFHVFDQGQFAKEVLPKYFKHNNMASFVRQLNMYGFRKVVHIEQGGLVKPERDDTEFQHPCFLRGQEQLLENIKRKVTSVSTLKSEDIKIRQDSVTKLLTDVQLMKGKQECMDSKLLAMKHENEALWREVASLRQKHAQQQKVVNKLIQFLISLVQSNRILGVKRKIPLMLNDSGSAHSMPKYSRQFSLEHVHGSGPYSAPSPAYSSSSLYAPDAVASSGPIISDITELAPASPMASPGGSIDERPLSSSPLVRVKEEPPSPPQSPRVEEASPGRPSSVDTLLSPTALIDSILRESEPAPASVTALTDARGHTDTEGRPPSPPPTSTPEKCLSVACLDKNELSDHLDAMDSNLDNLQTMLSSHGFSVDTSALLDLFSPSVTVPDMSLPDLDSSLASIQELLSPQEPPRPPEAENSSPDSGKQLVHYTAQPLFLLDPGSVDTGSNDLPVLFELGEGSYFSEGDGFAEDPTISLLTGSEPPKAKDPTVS

| Sequence | binding signal [1] | binding signal [2] | binding signal [3] | binding signal [4] | binding signal [5] | binding signal [6] | binding signal [7] | binding signal [8] | binding signal [9] | binding signal [10] |
| --- | --- | --- | --- | --- | --- | --- | --- | --- | --- | --- |
| CTGGCA | 1.27 fold enrichment (6-mer frequency, TF over GST control) | 1.21 fold enrichment (6-mer frequency, TF over GST control) | 1.62 fold enrichment (6-mer frequency, TF over GST control) | 1.28 fold enrichment (6-mer frequency, TF over GST control) | 1.35 fold enrichment (6-mer frequency, TF over GST control) | 1.27 fold enrichment (6-mer frequency, TF over GST control) | 1.49 fold enrichment (6-mer frequency, TF over GST control) | 1.3 fold enrichment (6-mer frequency, TF over GST control) | 1.19 fold enrichment (6-mer frequency, TF over GST control) | 1.27 fold enrichment (6-mer frequency, TF over GST control) |
| AAAAGG | 1.06 fold enrichment (6-mer frequency, TF over GST control) | 1.17 fold enrichment (6-mer frequency, TF over GST control) | 1.05 fold enrichment (6-mer frequency, TF over GST control) | 1.18 fold enrichment (6-mer frequency, TF over GST control) | 1.1 fold enrichment (6-mer frequency, TF over GST control) | 1 fold enrichment (6-mer frequency, TF over GST control) | 1.12 fold enrichment (6-mer frequency, TF over GST control) | 1.2 fold enrichment (6-mer frequency, TF over GST control) | 1.04 fold enrichment (6-mer frequency, TF over GST control) | 1.19 fold enrichment (6-mer frequency, TF over GST control) |
| ACGTAA | 1.07 fold enrichment (6-mer frequency, TF over GST control) | 1.16 fold enrichment (6-mer frequency, TF over GST control) | 1.17 fold enrichment (6-mer frequency, TF over GST control) | 1.12 fold enrichment (6-mer frequency, TF over GST control) | 1.14 fold enrichment (6-mer frequency, TF over GST control) | 1.12 fold enrichment (6-mer frequency, TF over GST control) | 1.12 fold enrichment (6-mer frequency, TF over GST control) | 1.07 fold enrichment (6-mer frequency, TF over GST control) | 1.27 fold enrichment (6-mer frequency, TF over GST control) | 1.12 fold enrichment (6-mer frequency, TF over GST control) |
| GAATCT | 1.03 fold enrichment (6-mer frequency, TF over GST control) | 1.13 fold enrichment (6-mer frequency, TF over GST control) | 1.76 fold enrichment (6-mer frequency, TF over GST control) | 1.05 fold enrichment (6-mer frequency, TF over GST control) | 1.07 fold enrichment (6-mer frequency, TF over GST control) | 1.08 fold enrichment (6-mer frequency, TF over GST control) | 1.2 fold enrichment (6-mer frequency, TF over GST control) | 1.03 fold enrichment (6-mer frequency, TF over GST control) | 1.21 fold enrichment (6-mer frequency, TF over GST control) | 1.08 fold enrichment (6-mer frequency, TF over GST control) |
| TATGGT | 1.24 fold enrichment (6-mer frequency, TF over GST control) | 1.38 fold enrichment (6-mer frequency, TF over GST control) | 1.16 fold enrichment (6-mer frequency, TF over GST control) | 1.49 fold enrichment (6-mer frequency, TF over GST control) | 1.34 fold enrichment (6-mer frequency, TF over GST control) | 1.44 fold enrichment (6-mer frequency, TF over GST control) | 1 fold enrichment (6-mer frequency, TF over GST control) | 1.5 fold enrichment (6-mer frequency, TF over GST control) | 1.29 fold enrichment (6-mer frequency, TF over GST control) | 1.27 fold enrichment (6-mer frequency, TF over GST control) |
| CCCTCC | 1.51 fold enrichment (6-mer frequency, TF over GST control) | 1.48 fold enrichment (6-mer frequency, TF over GST control) | 1.22 fold enrichment (6-mer frequency, TF over GST control) | 1.73 fold enrichment (6-mer frequency, TF over GST control) | 1.58 fold enrichment (6-mer frequency, TF over GST control) | 1.38 fold enrichment (6-mer frequency, TF over GST control) | 1.32 fold enrichment (6-mer frequency, TF over GST control) | 1.27 fold enrichment (6-mer frequency, TF over GST control) | 1.19 fold enrichment (6-mer frequency, TF over GST control) | 1.45 fold enrichment (6-mer frequency, TF over GST control) |
| GCTTAT | 1.21 fold enrichment (6-mer frequency, TF over GST control) | 1.23 fold enrichment (6-mer frequency, TF over GST control) | 1.89 fold enrichment (6-mer frequency, TF over GST control) | 1.42 fold enrichment (6-mer frequency, TF over GST control) | 1.23 fold enrichment (6-mer frequency, TF over GST control) | 1.28 fold enrichment (6-mer frequency, TF over GST control) | 1.11 fold enrichment (6-mer frequency, TF over GST control) | 1.29 fold enrichment (6-mer frequency, TF over GST control) | 2.89 fold enrichment (6-mer frequency, TF over GST control) | 1.35 fold enrichment (6-mer frequency, TF over GST control) |
